Source: PubChem BioAssay
Sampled rows, rich in hits. Any-hit rate of the full collection: about 8%.
FMDV inh: High Throughput Screening for Foot and Mouth Disease Virus Antivirals; FMDV antiviral cell-based qHTS; Potency, µM (top dose mostly 57.9 µM), without a hit: at the highest dose activity change, negative = inhibition, hits mostly inhibitors; 410,000 compounds, 1.2% hits; AID 1159524, 2015; calls by dose curve; tested in HEK293T cells; further: read-out not given here; potency means the concentration at half of the fitted maximal effect; on the % scale 0 is the no-effect control and ±100 the full control effect; nearly all actives have a fitted effect of over 45% in size
HCMV inh: qHTS Assay for inhibitors of the human cytomegalovirus (HCMV) | HFF cells, HCMV-luciferase reporter, 72 h; stronger effect = lower value | activity change, negative = inhibition, % at 57.5 µM | 410,000 compounds, 4.5% hits; in the data active means activity change below about -60%; inconclusive means no clear call, values can overlap the other calls; inactive means above about -39%; further: on the % scale 0 is the no-effect control and ±100 the full control effect
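Inhibition of viral replication was scored as loss of reporter luminescence in HFFs infected with HCMV-luciferase (MOI 1 PFU/cell) for 72 h; compounds tested at 2 doses, normalized to buffer and Salinomycin controls.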
Lassa entry inh: qHTS for Inhibitors of binding or entry into cells for Lassa Virus. Lassa virus pseudotype entry inhibition, cell reporter. AID 540256, 2011. 300,000 compounds, 1.2% hits. Potency, µM (titrated, usually from 37.9 µM), for inactives: top-dose activity change, negative = inhibition, hits mostly inhibitors; calls by dose curve; tested in HEK293 cells; further: potency means the concentration at half of the fitted maximal effect; on the % scale 0 is the no-effect control and ±100 the full control effect; nearly all actives have a fitted effect of over 50% in size
HCV inhibitor: qHTS Assay for Inhibitors of Hepatitis C Virus (HCV); 340,000 compounds, 3.4% hits; Potency, µM (doses to about 41.8 µM), without a hit: at the top dose activity change, negative = inhibition, actives largely listed as inhibitors; Huh7.5.1 HCVcc-Cre infection, luciferase reporter, 44 h; active means well fitted inhibition curve with a large enough effect; inconclusive means small, poorly fitted or top-dose-only effect, or another doubt; inactive means no such curve, though single readings can be large or run the other way; further: potency means the concentration at half of the fitted maximal effect; on the % scale 0 is the no-effect control and ±100 the full control effect
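Cells seeded at 1,000/well and cultured 4 h, then compounds added followed by HCVcc-Cre virus (~0.5 moi). After 44 h further culture, luciferase substrate was added, plates held 15 min at room temperature, and luminescence read for 15 sec.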
MARV entry inh: qHTS for inhibitors of binding or entry into cells for Marburg Virus; Marburg virus pseudotyped entry inhibition, cell reporter; Potency, µM (series often up to 37.8 µM), for the others: at the highest dose activity change, negative = inhibition, most hits filed as inhibitors; 300,000 compounds, 1.8% hits; calls by dose curve; tested in HEK293 cells; further: potency means the concentration at half of the fitted maximal effect; on the % scale 0 is the no-effect control and ±100 the full control effect
SARS PLP yeast: qHTS of Yeast-based Assay for SARS-CoV PLP | S. cerevisiae expressing SARS-CoV PLpro, growth rescue | Potency, µM (doses to about 32.9 µM), without a hit: at the highest dose activity, positive = growth rescue, hits mostly activators | 330,000 compounds, 0.19% hits; calls by dose curve; further: potency means the concentration at half of the fitted maximal effect; 0% is about no effect; nearly all actives have a fitted effect of over 55% in size
Starred values were filed as active, the others as inactive; [ ] = another dose, or the depositor's remark.

Results for CCc1ccc(NC(=O)C2CCN(S(=O)(=O)c3ccc4c(c3)NC(=O)C(C)S4)CC2)cc1 (stereo not drawn) ?
FMDV inh: -9%; HCMV inh: -97*; Lassa entry inh: inconclusive; HCV inhibitor: 8.9µM*; MARV entry inh: inconclusive; SARS PLP yeast: -4%

What do the screens show for `O=C(N=Nc1c(O)[nH]c2ccccc12)c1cccc(S(=O)(=O)N2CCCCC2)c1`?
FMDV inh: -9%; HCMV inh: -4; Lassa entry inh: 12%; HCV inhibitor: 4%; MARV entry inh: 19%; SARS PLP yeast: -11%

What do the screens show for `CCc1ccc(NC(=O)CC2C(=O)N(c3cccc(C)c3)C(=O)N2CCC(C)C)cc1` (stereo not drawn)?
FMDV inh: -5%; HCMV inh: -14; Lassa entry inh: -8%[46.1 µM]

What do the screens show for `NS(=O)(=O)c1cc(C(=O)NCC2CCCCC2)ccc1Cl`?
FMDV inh: 12%; HCMV inh: 6; Lassa entry inh: 1%[46.1 µM]; HCV inhibitor: 1%; MARV entry inh: -2%[46.1 µM]; SARS PLP yeast: -2%

What do the screens show for `COc1ccc(S(=O)(=O)N2CCC(c3nnnn3-c3ccccc3)CC2)cc1OC`?
FMDV inh: 25µM*; HCMV inh: -39; Lassa entry inh: inconclusive; MARV entry inh: -21%[46.1 µM]

Results for COCCNC(=O)C1CCN(C(=O)c2cc3sccc3n2Cc2ccc(Cl)cc2)CC1 ?
FMDV inh: inconclusive; MARV entry inh: 7.9µM*

Results for CC(=O)c1ccc(OCCNS(=O)(=O)c2ccc(-n3cnnn3)cc2)cc1 ?
FMDV inh: -8%; HCMV inh: 5; Lassa entry inh: -23%[46.1 µM]; HCV inhibitor: -10%; MARV entry inh: -16%[46.1 µM]; SARS PLP yeast: 4%

Results for CCOc1ccc(CNC(=O)Cn2ncc3c(=O)oc4ccc(C)cc4c32)cc1 ?
FMDV inh: -8%; HCMV inh: 3; Lassa entry inh: -2%[46.1 µM]; MARV entry inh: 14%[46.1 µM]

How did Cc1nc(-c2c(C(F)(F)F)noc2-c2ccc(O)cc2O)cs1 do in these assays?
FMDV inh: inconclusive; HCMV inh: -90*; Lassa entry inh: 2%; HCV inhibitor: inconclusive; MARV entry inh: 0%; SARS PLP yeast: -2%

Results for Cc1oc(=O)c(NC(=O)c2ccc(Cl)cc2)cc1C(=O)c1ccccc1 ?
FMDV inh: inconclusive; HCMV inh: -33; Lassa entry inh: 23µM*; HCV inhibitor: inconclusive; MARV entry inh: inconclusive; SARS PLP yeast: -29%

How did COCCN(C(=O)CCC(=O)Nc1cc(C)on1)C(C(=O)NC(C)(C)C)c1ccccc1Cl (stereo not drawn) do in these assays?
FMDV inh: 25%; HCMV inh: -63*; Lassa entry inh: 10%; HCV inhibitor: 21%; MARV entry inh: 9%; SARS PLP yeast: -1%

What do the screens show for `CCOc1ccc(N(CC(=O)Nc2ccc(C)c(C)c2)S(=O)(=O)c2c(C)noc2C)cc1`?
FMDV inh: inconclusive; HCMV inh: -71*; HCV inhibitor: inconclusive; SARS PLP yeast: -18%

What do the screens show for `O=C(O)CCC/C=C\C[C@@H]1C(/C=C/[C@@H](O)COc2cccc(C(F)(F)F)c2)[C@@H](O)C[C@@H]1O` (stereo partly drawn)?
FMDV inh: -17%[6.7 µM]

How did Cc1nn(Cc2ccccc2)c(Cl)c1C(=O)NCCc1ccccc1 do in these assays?
FMDV inh: 22%; HCMV inh: 15; HCV inhibitor: 4%; SARS PLP yeast: 23%

What do the screens show for `CC(CCC(=O)OC[C@H]1O[C@H](C#Cc2ccccc2)C=C[C@H]1Oc1ccc(C)cc1)=NOC[C@@H](O)[C@H]1O[C@@H]2OC(C)(C)O[C@H]2[C@@H]1O`?
Lassa entry inh: 1%[14.3 µM]; MARV entry inh: -2%[14.2 µM]

What do the screens show for `Cc1oc(-c2cccc(Cl)c2)nc1CSc1nncn2c1cc1occc12`?
FMDV inh: -8%; HCMV inh: -7; Lassa entry inh: 6%[46.1 µM]

How did O=C(c1c[nH]c2ccccc12)C(Cl)c1ccccc1 (stereo not drawn) do in these assays?
FMDV inh: inconclusive; HCMV inh: -100*; HCV inhibitor: -28%; SARS PLP yeast: -3%

How did O=C(c1ccc(Cl)cc1)N(c1ccccn1)C1CCCCC1 do in these assays?
FMDV inh: -13%; HCMV inh: 78; Lassa entry inh: -2%; HCV inhibitor: 10%; MARV entry inh: 9%[46.1 µM]; SARS PLP yeast: 0%

How did CC(=O)Oc1ccc(-c2ccc(C(=O)OCC(=O)c3c(N)n(C)c(=O)n(C)c3=O)cc2)cc1 do in these assays?
FMDV inh: -15%; HCMV inh: -62*; HCV inhibitor: inconclusive; SARS PLP yeast: 17%

What do the screens show for `Nc1[nH]c(C(=O)c2ccccc2)c(-c2ccc(F)cc2)c1C(=O)NCCc1c[nH]c2ccccc12`?
FMDV inh: -14%; HCMV inh: -27

How did COc1cccc(CNC(=O)CSc2c3c(nc4ccc(Cl)cc24)CCCC3)c1OC do in these assays?
FMDV inh: inconclusive; HCMV inh: 36; Lassa entry inh: -28%[46.1 µM]; MARV entry inh: -21%[46.1 µM]

What do the screens show for `COc1ccc(OCc2cc(C(=O)N(Cc3nccn3C)C(C)C)no2)c2ccccc12`?
FMDV inh: 24%; HCMV inh: 93; HCV inhibitor: inconclusive; SARS PLP yeast: -3%

Results for C=CCn1c(/N=C/c2ccc(N(C)C)cc2)nc2ccccc21 ?
FMDV inh: 14%; HCMV inh: 1; Lassa entry inh: 6%; HCV inhibitor: 11%; MARV entry inh: inconclusive; SARS PLP yeast: -1%

How did CC(C)(C)c1ccc(OCCC(=O)Nc2cccc(S(=O)(=O)N3CCOCC3)c2)cc1 do in these assays?
FMDV inh: 25µM*; Lassa entry inh: inconclusive; MARV entry inh: inconclusive; SARS PLP yeast: -6%

How did O=C(NCc1cccnc1)c1cccc(NS(=O)(=O)c2ccc(Br)cc2)c1 do in these assays?
FMDV inh: -23%; HCMV inh: -38; Lassa entry inh: 7%; HCV inhibitor: 13µM*; MARV entry inh: inconclusive; SARS PLP yeast: 0%

What do the screens show for `CC12CNCC(C)(CN(C(c3ccccc3)c3ccccc3)C1)C2`?
FMDV inh: inconclusive; HCMV inh: inconclusive; Lassa entry inh: 20µM*; HCV inhibitor: inconclusive; MARV entry inh: inconclusive; SARS PLP yeast: 5%

What do the screens show for `COc1ncc2nc(-c3ccc(F)cc3)c(=O)n(Cc3ccc(F)cc3)c2n1`?
FMDV inh: -2%

What do the screens show for `CC(C)c1ccc(NC(=S)N2CCCC(c3ccc(F)cc3)=N2)cc1`?
FMDV inh: -10%; HCMV inh: -22; Lassa entry inh: -24%[46.1 µM]; HCV inhibitor: 8%; MARV entry inh: 2.5µM*; SARS PLP yeast: -4%
